PubChem BioAssay (NCATS)
Records with an inconclusive call do not appear. A call without a number means that no potency is given here. Calls of active or inactive are those of the source. Calls follow the shape of the dose curve; as a rule, active = well fitted inhibition curve with a large enough effect; inconclusive = small, poorly fitted or top-dose-only effect; inactive = flat fitted curve, though single readings scatter.

Target: Calcium and integrin-binding protein 1 (Homo sapiens) (UniProt Q99828)
Sequence (Q99828 whole entry, looked up): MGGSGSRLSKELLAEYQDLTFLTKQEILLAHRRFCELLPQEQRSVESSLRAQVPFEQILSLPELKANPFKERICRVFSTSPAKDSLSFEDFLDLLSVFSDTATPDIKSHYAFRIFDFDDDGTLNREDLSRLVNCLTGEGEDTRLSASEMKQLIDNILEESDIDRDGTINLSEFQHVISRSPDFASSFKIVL
Experiment: Primary qHTS for Identification of Calcium Integrin Binding Protein 1 (CIB1) Competitor (AID 1508620);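 also: GST tagged CIB1 binding a fluorescein labelled alphaIIb integrin peptide tracer; top concentration of the series differs between compounds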
Details: CIB1-GST / FITC-alphaIIb peptide fluorescence polarization; series mostly up to 114 µM
Outline: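 Fluorescence polarization competition: CIB1-GST (1 uM final) preincubated with compound 15 min at room temperature, then FITC-labeled alphaIIb peptide (100 nM final) added for another 15 min. Polarization read at Ex 480/Em 540.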

| SMILES | Potency |
| --- | --- |
| O=C1Cc2c([nH]c3ccc(Br)cc23)-c2ncccc2N1 | inactive |
| C[C@@H](O[C@H]1OCCN(Cc2nn(P(=O)(O)O)c(=O)[nH]2)[C@H]1c1ccc(F)cc1)c1cc(C(F)(F)F)cc(C(F)(F)F)c1 | inactive |
| C=C1C(=O)OC2/C=C(\CO)CC/C=C(\C=O)C(OC)C(OC(=O)C(C)CC)C12 (stereo not drawn) | inactive |
| C/C=C/CCC1Cc2cc(O)c(CCCC)c(O)c2C(=O)O1 (stereo not drawn) | inactive |
| C=CC1(C)CC(O)C(C(=C)C(=O)OC)C(O)C1C(=C)CO (stereo not drawn) | inactive |
| COc1cc(C#N)ccc1S(=O)(=O)Nc1ccc2c(c1)cc(C)c(=O)n2C | inactive |
| CCN1CCN(Cc2ccc(NC(=O)c3ccc(C)c(Oc4ncnc5[nH]c(C)cc45)c3)cc2C(F)(F)F)CC1 | inactive |
| COc1c(CCC(=O)O)cccc1O[C@@H]1O[C@H](CO)[C@@H](O)[C@H](O)[C@H]1O | inactive |
| C=C1C(=O)OC2/C=C(/C)C3=CC(=O)C(C)(CC(OC(=O)/C(C)=C/COC(C)=O)C12)O3 (stereo not drawn) | inactive |
| CC[C@@H](C)Nc1cc(C(=O)NC2CC3CC[C@@H](C2)N3c2ccc(C(=O)C3CC3)cn2)c(C)cc1C(N)=O (stereo partly drawn) | inactive |
| C=C1C(=O)OC[C@@H]1C/C=C(\C)CC1CC(C)C(=O)O1 (stereo partly drawn) | inactive |
| C=C1C(=O)O[C@@H]2C3C(=C(C)[C@@H](O)[C@@H](OC(=O)/C(=C/C)COC(C)=O)[C@@H]12)C(=O)[C@H]1O[C@@]31C (stereo partly drawn) | inactive |
| Cc1ccc(OC[C@H](O)[C@H](C)NC(C)C)c2c1CCC2 | inactive |
| CO[C@H]1[C@@H](O)[C@H](O[C@H]2CC[C@@]3(C)C(CCC4C3CC[C@]35COC6(COC(=O)C6)C3CCC45O)C2)O[C@@H](C)[C@@H]1OC1OC(CO)C(OC2OC(CO)C(O)C(O)C2O)C(O)C1O (stereo partly drawn) | inactive |
| O=C1C[C@]23C=CCN4CCC5c6cc7c(cc6N1[C@@]5(CC2)C43)OCO7 (stereo partly drawn) | inactive |
| CCCCNc1ncc2c(-c3ccc(S(=O)(=O)N4CCOCC4)cc3)nn(C3CCC(O)CC3)c2n1 (stereo not drawn) | inactive |
| C=C1C(=O)O[C@H]2C[C@@H](C)[C@@H]3CCC(=O)[C@@]3(C)C[C@H]12 | inactive |
| CC[C@H](C)/C=C(C)/C=C/C1=CC2=C(Cl)C(=O)[C@](C)(O)[C@H](OC(C)=O)[C@H]2CO1 | inactive |
| CC1(C)CCCC2(C)C1C(=O)C=C(C(=O)O)C2(O)C(=O)O (stereo not drawn) | inactive |

| SMILES | Potency |
| --- | --- |
| COC(=O)/C=C/C=C/C(=O)OC1C=C2COC(=O)C2(O)C2(C)CCCC(C)(C)C12 (stereo not drawn) | inactive |
| CC(C)c1ccccc1OC(=O)NCCc1ccc2ccccc2c1 | inactive |
| C=C1CC[C@@H](O)[C@]2(C)CC[C@H]3C(=C)C(=O)O[C@@H]3[C@@H]12 | inactive |
| C/C=C(/C)C(=O)O[C@@H]1C[C@@H](OC(=O)CC(C)C)C2(C)C3C(=O)C=C(C)C2C3C1(C)C (stereo partly drawn) | inactive |
| COc1ccc(C#Cc2ccc(C(=O)N3CCC[C@@H](CO)C3)cc2)cc1 | inactive |
| OC[C@H]1O[C@@H](OC/C=C/c2ccc(O)cc2)[C@H](O)[C@@H](O)[C@@H]1O | inactive |
| CCC/C=C\C=C/CCc1cc(O)c([C@@H]2O[C@H](CO)[C@@H](O)[C@H](O)[C@H]2O)c(O)c1C(=O)OC | inactive |
| O=C(c1ccc(F)cc1)N1CCCC(c2nc(-c3ccc(F)cc3)no2)C1 (stereo not drawn) | inactive |
| COc1cccc(NCCC2(c3ccccc3)CC(C)(C)OC(C)(C)C2)c1 | inactive |
| CC(C)C[C@H](CO)Nc1nc(S[C@@H](C)c2ccccc2)nc2nc(N)sc12 | inactive |
| CN(CC1COCCO1)S(=O)(=O)Nc1ccc2ccc3ncc(-c4cnn(C)c4)cc3c(=O)c2c1 (stereo not drawn) | inactive |
| O=C(Nc1ccc(-c2ccc(Cl)c(Cl)c2)cc1)C1=C(O)c2ccccc2S(=O)(=O)N1 | inactive |
| CN(C)N(C)C(=O)[C@@]1(Cc2ccccc2)CCCN(C(=O)[C@@H](Cc2c[nH]c3ccccc23)NC(=O)C(C)(C)N)C1 | inactive |
| CCN(CC)C(=O)c1ccc(Nc2nc(OCC3CCCCC3)c3[nH]cnc3n2)cc1 | inactive |
| CS/C=C/C(=O)O[C@@H]1CCC2=CC(=O)C(=C(C)C)C[C@]2(C)[C@H]1C | inactive |
| COc1ccc(CN2CCN(CCCSc3cc(C(C)(C)C)c(O)c(C(C)(C)C)c3)CC2)c(OC)c1OC | inactive |
| NC(N)=NC(=O)c1cnn(-c2cccc3ncccc23)c1C1CC1 | inactive |
| C=C1/C(=C/C=C2\CCC[C@]3(C)[C@@H]([C@@H](C)OCCC(O)(CC)CC)CC[C@@H]23)C[C@@H](O)C[C@@H]1O | inactive |
| COC(=O)C[C@H]1[C@]2(C)C3=C(C)[C@H](c4ccoc4)C[C@H]3O[C@@H]2[C@H](O)C2[C@](C)(C(=O)OC)C=CC(=O)[C@@]21C (stereo partly drawn) | inactive |
